Screening results: PubChem BioAssay, several laboratories
zVAD death inh = blocks zVAD induced death of L929 cells; 0.38% of 220,000 active; AID 1377; L929 zVAD necroptosis rescue, ATP luminescence, 24 h; with zVAD 60 µM; viability rescue, % at 10 µM;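 active = activation, scaled between plate controls, above about 75%, limit read from the data; inactive = activation under that limit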
Efa HMGR inh = blocks class II HMG-CoA reductase of Enterococcus faecalis | purified E. faecalis HMGR, NADPH absorbance 340 nm kinetic | inhibition, % at 10 µM | 0.41% of 190,000 active;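 active = inhibition above a set limit, the median over all tested compounds plus 3 SD, cut at about 9.5% in these data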;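 note: enzyme runs in reverse so mevalonate oxidation gives rising NADPH absorbance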
Calpain2 inh = calpain II (pig) inhibition | purified calpain II, fluorogenic peptide substrate, 30 min | inhibition, % at 16 µM | 0.37% of 220,000 active;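 active = inhibition above about 50%, limit read from the data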
TNF death inh = TNF-alpha cell death inhibition in Jurkat FADD-/- cells; Jurkat FADD-/- TNF necroptosis rescue, ATP luminescence, 24 h; 0 = TNF only, 100 = no-TNF cells; activation (protection from cell death), % at 10 µM; 0.068% of 220,000 active; AID 463075;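 active = activation, meaning protection from cell death, of at least 50% relative to plate controls; inactive = activation below 50%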;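 note: necroptosis triggered by 40 ng/mL TNF-alpha added together with compound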
14-3-3 Bad PPI = disrupts binding of bovine 14-3-3 zeta to phospho-Bad peptide | AID 781 | P63103 | inhibition, % at 21.7 µM | 0.71% of 220,000 active | TR-FRET 14-3-3zeta/Dy647-pBad peptide displacement, 1 h;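 active = inhibition above about 70%, limit read from the data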
Target sequence (P63103 whole entry, looked up): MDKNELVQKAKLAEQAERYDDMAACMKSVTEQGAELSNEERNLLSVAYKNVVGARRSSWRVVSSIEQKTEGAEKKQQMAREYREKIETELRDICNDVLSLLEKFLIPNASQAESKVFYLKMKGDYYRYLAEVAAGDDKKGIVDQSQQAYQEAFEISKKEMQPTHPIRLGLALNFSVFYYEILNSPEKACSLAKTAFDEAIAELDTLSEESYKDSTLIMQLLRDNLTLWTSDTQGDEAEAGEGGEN
ROMK mod = human ROMK K+ channel modulation, primary screen. Tet-inducible ROMK, thallium flux fluorescence; actives lie on both sides. AID 1918. P48048. 2% of 130,000 active. B-score at 10 µM;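 active = signal ratio slope over the read window, or its plate-corrected B-score, at least 3 SD from the plate mean, either direction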;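 note: B-score of the F/F0 ratio slope over 7 to 12 s after thallium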
Target sequence (P48048 whole entry, looked up): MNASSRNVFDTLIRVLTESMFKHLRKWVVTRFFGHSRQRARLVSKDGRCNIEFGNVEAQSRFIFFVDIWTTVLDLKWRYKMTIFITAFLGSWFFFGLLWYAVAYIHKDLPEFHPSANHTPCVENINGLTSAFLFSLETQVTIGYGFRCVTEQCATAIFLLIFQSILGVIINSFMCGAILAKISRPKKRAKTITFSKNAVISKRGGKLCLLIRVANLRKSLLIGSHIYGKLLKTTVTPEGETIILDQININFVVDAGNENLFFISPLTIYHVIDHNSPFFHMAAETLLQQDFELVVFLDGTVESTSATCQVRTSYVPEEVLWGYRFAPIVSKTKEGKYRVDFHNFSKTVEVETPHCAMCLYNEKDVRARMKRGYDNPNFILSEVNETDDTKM
zVAD necrop conf = confirmed blocker of zVAD induced death in L929 cells; shares compounds with zVAD death inh; 16% of 760 active; activation (protection from necroptosis), % at 10 µM; L929 zVAD-induced necroptosis rescue, ATP luminescence, 24 h; AID 463117;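 active = mean protection from necroptosis of at least 50% over duplicate tests; inactive = mean protection below 50%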
A number is an active result; n = inactive; x = no result given. Hits are enriched below; roughly 3% of the tested compounds scored in any of these assays.

SMILES	zVAD death inh	Efa HMGR inh	Calpain2 inh	TNF death inh	14-3-3 Bad PPI	ROMK mod	zVAD necrop conf
Cn1c(CO)cnc1SCc1c(Cl)cccc1Cl	n	n	n	n	n	n	x
O=[N+]([O-])c1ccc2c(c1)ncn2-c1ccccc1	83	n	n	n	n	x	n
Cc1ccc(/C(O)=C/c2nc3ccccc3oc2=O)cc1	77.3	x	n	n	n	x	n
Brc1csc(/C=N/Nc2nc3ccccc3s2)c1	76	n	n	n	n	x	n
COc1ccc(NC(=O)/C=C/c2c(Cl)nc3ccccn23)cc1	n	n	n	n	n	n	x
C(=N\Nc1ccccn1)/c1c[nH]c2ccccc12	91.6	x	n	n	n	n	54.9
Cn1cccc1/C=C1\SC(=S)N(NC(=O)c2ccccc2O)C1=O	n	x	n	n	n	x	x
Nc1ccc(O)c2c1C(=O)c1ccccc1C2=O	n	n	n	n	n	n	x
COc1ccc(-c2cc(-c3ccc(Br)cc3)nc3ncnn23)cc1OC	n	n	n	n	n	x	x
CCOC(=O)c1sc(NC(=O)C(C)Sc2nnc(N)s2)nc1C (centres undefined)	77.8	n	n	n	n	n	n
CC(=O)N(C)c1nnc(-c2ccccn2)s1	n	n	n	n	n	x	x
CCC(=O)n1nc(-c2ccc(OC)cc2)nc1NCc1cccs1	76.1	n	n	n	n	n	n
COC(=O)c1oc(-c2ccc(Cl)cc2)nc1C	n	n	n	n	n	n	x
COc1ccc2sc(NC(=O)CC(C)C)nc2c1	77.0	n	n	n	n	x	n
O=C(/C=C\c1ccccc1)Nc1nccs1	103.2	n	n	n	n	x	n
C=CCOC(=O)C1=C(C)NC(SCC(=O)Nc2nccs2)=C(C#N)C1c1cccs1 (centres undefined)	87	n	n	n	n	x	66
COc1cccc(-c2cc(C(=O)N3CCCc4ccccc43)no2)c1	n	n	n	n	n	x	x
CC(C)CCNC(=O)Cc1ccc(Nc2nc(=S)[nH]c3ccccc23)cc1	n	n	n	n	n	n	x
CC(=O)Oc1cc2c(cc1Cl)C(c1cccs1)CC1(CC(C)(C)NC(=S)N1)O2 (centres undefined)	n	n	n	n	n	x	x
Cc1ccccc1OCC(=O)Nc1ccc(Cc2ccncc2)cc1	79	n	n	n	n	n	n
CCn1cc(CNC(=O)c2cc(COc3ccc(F)cc3F)on2)cn1	n	n	n	n	n	n	x
NS(=O)(=O)c1cccc(NC(=O)Nc2ccc(Cl)cc2)c1	75.1	x	n	n	n	x	n
O=C(CCCN1C(=O)c2ccccc2C1=O)N1CCCCC1	n	n	n	n	n	x	x
CC(=O)C1=C(C)NC(SCC(=O)Nc2nccs2)=C(C#N)C1c1ccccc1Cl (centres undefined)	82	n	n	n	n	n	n
O=C(c1cc(=O)[nH]c2ccccc12)N1CCN(c2ccccc2)CC1	n	x	n	n	n	x	x
SMILES	zVAD death inh	Efa HMGR inh	Calpain2 inh	TNF death inh	14-3-3 Bad PPI	ROMK mod	zVAD necrop conf
COCC(=O)n1nc(-c2ccccc2)nc1NCc1ccccc1	86.3	n	n	n	n	x	n
O=C(Nn1c(Cc2cccs2)nc2ccccc2c1=O)c1cccs1	n	n	n	n	n	x	x
O=C(C1CCN(Cc2cn[nH]c2-c2ccc(F)cc2F)CC1)N1CCOCC1	n	n	n	n	n	n	x
N=c1nc(N)nc2n1NC(c1ccc(F)cc1)=CS2	81.2	n	n	n	n	x	n
O=C(CCCCCNC(=S)Nc1ccc(Cl)cc1)C[N+](=O)[O-]	n	n	n	n	n	n	x
CC(C)Oc1ccc(C(=O)N2CCCc3ccccc32)cc1	n	n	n	n	n	x	x
Cc1cc(C)c(S(=O)(=O)NNC(=O)C2CCN(Cc3ccccc3)CC2)c(C)c1	n	n	n	n	n	x	x
COC(=O)CCc1c(C)[nH]c(C(=O)OCc2ccccc2)c1C	76	n	n	n	n	n	n
COc1cc(/C=N/Nc2nc3ccccc3[nH]2)cc(OC)c1O	86.7	n	n	n	n	x	n
CN1CCN(c2ccc(CNC(=O)c3ccco3)cc2)CC1	n	x	n	n	n	x	x
O=C(NCc1ccc2c(c1)OCO2)c1cccnc1Cl	n	n	n	n	n	n	x
CC1CCCC(C)N1c1nnc(N)s1 (centres undefined)	x	n	n	n	n	n	x
O=C(Nc1ccccc1Br)C1CC(=O)N(c2ccc3c4c(cccc24)CC3)C1 (centres undefined)	n	n	n	n	n	x	x
O=C(NCCN1C(=O)C2C3C=CC(C3)C2C1=O)Nc1ccc(Br)cc1 (centres undefined)	75.5	n	n	n	n	x	n
O=C(CSC1=NCCN1)NC12CC3CC(CC(C3)C1)C2	85.1	n	n	n	n	n	n
Nc1[nH]nc2nc(N3CCOCC3)nc(-c3ccccc3)c12	91.6	n	n	n	n	n	n
CCn1c2ccccc2c(=O)c2ccccc21	79.6	n	n	n	n	n	n
C[C@H]1[C@H](C)CC[C@]2(C(=O)O)CC[C@]3(C)C(=CC[C@@H]4[C@@]5(C)CC[C@H](O)C(C)(C)[C@@H]5CC[C@]43C)[C@H]12	n	x	n	n	n	x	x
CN1CCN(c2ccccc2NC(=O)COc2ccccc2)CC1	n	n	n	n	n	n	x
CC(C)Cn1c(N)c(C(=O)COC(=O)CCc2nc3ccccc3s2)c(=O)n(C)c1=O	n	n	n	n	n	n	x
CCOC(=O)c1c(NC(=O)N/N=C/c2ccc(O)c(OC)c2)sc(C(C)=O)c1C	78	x	n	n	n	x	n
O=C1COc2ccc(C(=O)COC(=O)c3cnc(Cl)c(Cl)c3)cc2N1	n	n	n	n	n	n	x
Cc1ccc(NC(=O)CN2C(=O)S/C(=C/c3ccc(O)c([N+](=O)[O-])c3)C2=O)cc1C	85.7	n	n	n	83.5	n	n
Cc1ccc2oc(=O)c(/C=C(\O)c3ccco3)nc2c1	n	x	n	n	n	x	x
CC(=O)n1nc(-c2ccccc2)nc1NCc1cccs1	85.8	n	n	n	n	n	n
SMILES	zVAD death inh	Efa HMGR inh	Calpain2 inh	TNF death inh	14-3-3 Bad PPI	ROMK mod	zVAD necrop conf
Cc1c(C(=O)N2CCC(C)CC2)oc2ccc(S(=O)(=O)N3CCC4(CC3)OCCO4)cc12	n	n	n	n	n	n	x
Cc1ccc(/C=C/C(=O)Nc2nccs2)o1	78.9	n	n	n	n	x	n
O=c1oc2ccccc2nc1/C=C(O)/C=C\c1ccccc1	78.0	n	n	n	n	x	n
CC(O)CNCCOc1ccccc1OCc1ccccc1 (centres undefined)	n	n	n	n	n	n	x
CCOC(=O)N1CCC(NC(=O)CCC(=O)N2CCOc3ccc(Cl)cc32)CC1	n	n	n	n	n	n	x
Cc1cccc(N=c2oc3cc(O)ccc3cc2C(N)=O)c1	83	n	n	n	n	x	n
CC(C)c1ccc(C(=O)NC(=S)Nc2ccc3[nH]c(=O)[nH]c3c2)cc1	81	x	n	n	n	x	n
CC(=O)Nc1ccc(Sc2ncccc2C(=O)Nc2ccc(OC(F)(F)F)cc2)cn1	80	n	n	n	n	x	77
COc1cccc(NC(=O)Nc2cc(Cl)ccc2C)c1	76.8	n	n	n	n	n	n
